Unmarked numbers belong to inactive results. Inconclusive results are not listed. Active and inactive are the calls of the source. Unless noted, calls come from the whole dose curve; as a rule, active = well fitted curve in either direction with a large enough effect (not every such curve was filed as active); inconclusive = small, poorly fitted or top-dose-only effect, or another doubt; inactive = flat fitted curve, though single readings scatter.
Columns and labels:
[1] = biological target: Lysosomal acid glucosylceramidase (Homo sapiens) (UniProt P04062); assay: Glucocerebrosidase-p2 (AID 348; in the data active = potency below about 10 µM; note: potency is the fitted concentration of half-maximal effect); conditions: purified GBA, blue fluorogenic substrate, 40 min
In short: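 Normal human glucocerebrosidase (0.2 nM) with blue fluorogenic substrate (80 uM final) in citrate/phosphate pH 5.9 with 10mM sodium taurocholate, 0.01% tween-20; 40 min RT, NaOH/glycine stop; fluorescence Ex 365/Em 440; AC50 from a titration from 0.6 nM upwards.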

[2] = AP1 Signaling Pathway (AID 357); conditions: ME-180 AP-1-bla reporter, EGF-induced, beta-lactamase ratio, 5 h; at 7.69 µM (top of the series) unless noted;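 note: ME-180 reporter cells stimulated with EGF at its EC50 level; % is set by controls: 0 for no effect and ±100 for the full control effect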
In short: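 Titration-series screen for positive or negative modulators of EC50 EGF-induced signaling in ME-180 cells carrying an AP-1-driven beta-lactamase reporter. After 5 hours at 37 degrees Celsius, CCF4 460nm/530nm emission ratio gave %Activity; AC50 values derived.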

[3] = biological target: Cytochrome P450 1A2 (Homo sapiens) (UniProt P05177); assay: p450-cyp1a2 (AID 410; calls by dose curve; note: potency is the fitted concentration of half-maximal effect;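 for activity change, negative = inhibition: -100% = full effect of reference inhibitor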); conditions: recombinant CYP1A2, luciferin-ME demethylation, luminescence; series mostly up to 11.4 µM
In short: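 20nM CYP1A2, 100uM Luciferin-ME (=Km), 100mM KPO4; cpd 10 min RT; +NADPH regen, 60 min RT; stop/detect 20 min; luminescence. Normalized to furafylline 57 uM = full inhibition.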

[4] = Stat Signaling Pathway (AID 446); conditions: ME-180 SIE beta-lactamase reporter, IL-6 stimulated, 5 h; at 7.69 µM (top of the series) unless noted;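 note: ME-180 cervical cancer cells given 40 pM IL-6 alongside compound; SIE-controlled beta-lactamase reporter measured as 460/530 nm FRET emission ratio; % is set by controls: 0 for no effect and ±100 for the full control effect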
In short: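 Compound effects on IL-6-induced STAT reporter activity were measured in ME-180 cells. After overnight culture, cells were co-treated with 40 pM IL-6 for 5 hrs before beta-lactamase substrate loading at room temperature.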

[5] = biological target: Glucocorticoid receptor (Homo sapiens) (UniProt P04150); assay: GR-GFP Redistribution (AID 450;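 active = compounds whose dose series gives a full or clear partial fitted curve of increased nuclear translocation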; note: potency is the fitted concentration of half-maximal effect); conditions: U2OS GR-GFP nuclear translocation, laser cytometry, 2 h
[6] = biological target: Glucocorticoid receptor (Homo sapiens) (UniProt P04150); assay: GR-EFC Redistribution (AID 451; calls by dose curve; note: potency is the fitted concentration of half-maximal effect); conditions: CHO-K1 GR-EFC translocation, beta-gal luminescence, 2 h
In short: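 CHO-K1 cells expressing nuclear EA and GR-ED fragments of b-gal; compounds titrated up to 46 uM final, 2 h at 37 C. GR nuclear translocation read as complemented b-gal luminescence after 1 h RT detection.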

[7] = biological target: Mitogen-activated protein kinase 10 (Mus musculus) (UniProt Q61831); assay: JNK3 AlphaScreen Assay (AID 530); conditions: JNK3 lysate, c-Jun phosphorylation; series mostly up to 11.4 µM;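 note: kinase came from lysate of stimulated human HepG2 cells; signal reports phosphorylation of biotinylated GST-cJun 1-79 at Ser73 with 10 µM ATP; % is set by controls: 0 for no effect and ±100 for the full control effect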
In short: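 HepG2 lysate (IL-1b/TNFa pre-activated) + biotin-GST-cJun 1-79 + anti-pSer73 cJun; cpd titration, 15 min RT; ATP 10 uM start; Tris pH 7.6, MgCl2, DTT, vanadate; beads in EDTA buffer; AlphaScreen.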

[8] = biological target: 3',5'-cyclic-AMP phosphodiesterase 4B (Homo sapiens) (UniProt Q07343); assay: qHTS Assay for Inhibitors of PDE-IV (AID 607; active = well fitted activation curve with a large enough effect in the main read-out, with a control signal flat, not every such curve was filed as active; note: % of control where 0% means no effect); conditions: HEK293 ACTOne CNG channel cells, membrane potential fluorescence; series mostly up to 22.9 µM
In short: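 ACTOne HEK293 cells carry a modified cAMP-gated CNG channel and express endogenous PDE4; plated 1000 cells/well, compounds up to 22.9 uM final. Membrane-potential dye fluorescence (ex 535/em 590) was read; parental cells received 10 uM forskolin + 100 uM RO 20-1724.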

[9] = biological target: Cytochrome P450 2D6 (Homo sapiens) (UniProt P10635); assay: qHTS Assay for Inhibitors and Substrates of Cytochrome P450 2D6 (AID 891; active = well fitted curve in the direction sought with a large enough effect; an effect the other way counts as inactive or inconclusive; note: potency is the fitted concentration of half-maximal effect; nearly all actives have a fitted effect of over 60% in size); conditions: recombinant CYP2D6, luciferin-ME EGE luminescence; series mostly up to 11.4 µM
In short: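 Luminescent read-out of luciferin formed by 5 nM human CYP2D6 demethylating 30 uM Luciferin-ME EGE (Km level) over 60 min at room temperature after NADPH regeneration addition. Data normalized to full inhibition by 1.43 uM quinidine.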

[10] = biological target: Cytochrome P450 2C19 (Homo sapiens) (UniProt P33261); assay: qHTS Assay for Inhibitors and Substrates of Cytochrome P450 2C19 (AID 899; active = well fitted curve in the direction sought with a large enough effect; an effect the other way counts as inactive or inconclusive; note: nearly all actives have a fitted effect of over 60% in size; note: potency is the fitted concentration of half-maximal effect; for activity, negative = inhibition: % is set by controls: 0 for no effect and ±100 for the full control effect); conditions: recombinant CYP2C19, luciferin-H EGE luminescence; series mostly up to 11.4 µM
In short: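 5 nM human CYP2C19 with 10uM Luciferin-H EGE (at KM) in 50mM KPO4, compound preincubated 10 min at 37C, then NADPH regeneration for 60 min at 37C. Luciferin read by luminescence after detection reagent; normalized to 57uM ketoconazole as full inhibition.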

[11] = biological target: Cytochrome P450 3A4 (Homo sapiens) (UniProt P08684); assay: qHTS Assay for Activators of Cytochrome P450 3A4 (AID 885; active = well fitted curve in the direction sought with a large enough effect; an effect the other way counts as inactive or inconclusive; note: nearly all actives have a fitted effect of over 65% in size); conditions: recombinant CYP3A4, Luciferin-PPXE luminescence, 60 min; series mostly up to 11.4 µM
In short: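 CYP3A4 activity: Luciferin-PPXE O-dealkylation, 25uM substrate, 200mM KPO4, RT throughout. Read-out is luciferase luminescence; higher values reflect activation.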

[12] = qHTS Assay for Identification of Small Molecule Agonists for Hypoxia Response Element Signaling Pathway (AID 914; active = well fitted activation curve with a large enough effect in the signal ratio, with a control signal flat, not every such curve was filed as active; the % refers to the signal ratio; note: % of control where 0% means no effect); conditions: ME-180 (cervical carcinoma) HRE-bla reporter, beta-lactamase ratio, CoCl2, 17 h; activation: hits give high values
In short: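 Cells were plated overnight, pin-dosed with compound in a titration series, co-stimulated with EC50 CoCl2 and incubated 17 hours at 37 degrees Celsius. CCF4 substrate was then loaded, and AC50 values came from the 460nm/530nm ratio.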

3',5'-cyclic-AMP phosphodiesterase 4B (Homo sapiens), sequence (Q07343 whole entry, looked up): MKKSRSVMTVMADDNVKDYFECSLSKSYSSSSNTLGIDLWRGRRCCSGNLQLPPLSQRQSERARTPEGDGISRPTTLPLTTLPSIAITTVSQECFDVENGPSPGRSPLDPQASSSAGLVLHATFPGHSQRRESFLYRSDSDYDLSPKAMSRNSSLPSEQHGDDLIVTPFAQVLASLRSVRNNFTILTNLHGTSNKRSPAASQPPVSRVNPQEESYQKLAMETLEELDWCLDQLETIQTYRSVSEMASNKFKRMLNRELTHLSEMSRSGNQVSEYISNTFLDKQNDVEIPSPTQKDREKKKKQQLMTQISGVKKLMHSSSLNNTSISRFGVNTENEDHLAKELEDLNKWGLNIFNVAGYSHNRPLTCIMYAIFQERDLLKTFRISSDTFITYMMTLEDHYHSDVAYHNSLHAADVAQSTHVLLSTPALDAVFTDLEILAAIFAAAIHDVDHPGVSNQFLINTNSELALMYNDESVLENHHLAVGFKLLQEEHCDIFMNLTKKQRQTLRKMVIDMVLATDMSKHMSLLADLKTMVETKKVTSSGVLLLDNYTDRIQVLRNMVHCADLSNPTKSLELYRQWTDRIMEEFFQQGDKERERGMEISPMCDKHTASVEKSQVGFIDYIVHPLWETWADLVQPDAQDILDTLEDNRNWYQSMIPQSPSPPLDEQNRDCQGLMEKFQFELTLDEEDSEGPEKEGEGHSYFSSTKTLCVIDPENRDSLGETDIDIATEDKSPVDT
Cytochrome P450 1A2 (Homo sapiens), sequence (P05177 whole entry, looked up): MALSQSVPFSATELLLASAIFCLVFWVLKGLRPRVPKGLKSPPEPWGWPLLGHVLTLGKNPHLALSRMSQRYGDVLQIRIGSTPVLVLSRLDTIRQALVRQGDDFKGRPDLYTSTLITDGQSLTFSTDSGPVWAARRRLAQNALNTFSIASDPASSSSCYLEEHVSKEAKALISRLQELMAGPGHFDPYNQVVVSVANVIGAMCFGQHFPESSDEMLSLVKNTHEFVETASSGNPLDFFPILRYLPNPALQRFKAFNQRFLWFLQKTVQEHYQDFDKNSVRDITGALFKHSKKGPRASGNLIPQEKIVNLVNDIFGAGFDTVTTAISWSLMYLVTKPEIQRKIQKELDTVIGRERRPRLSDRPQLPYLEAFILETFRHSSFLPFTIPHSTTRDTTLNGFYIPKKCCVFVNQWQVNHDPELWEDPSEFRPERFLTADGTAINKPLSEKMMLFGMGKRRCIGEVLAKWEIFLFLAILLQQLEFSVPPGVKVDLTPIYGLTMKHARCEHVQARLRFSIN
Lysosomal acid glucosylceramidase (Homo sapiens), sequence (P04062 whole entry, looked up): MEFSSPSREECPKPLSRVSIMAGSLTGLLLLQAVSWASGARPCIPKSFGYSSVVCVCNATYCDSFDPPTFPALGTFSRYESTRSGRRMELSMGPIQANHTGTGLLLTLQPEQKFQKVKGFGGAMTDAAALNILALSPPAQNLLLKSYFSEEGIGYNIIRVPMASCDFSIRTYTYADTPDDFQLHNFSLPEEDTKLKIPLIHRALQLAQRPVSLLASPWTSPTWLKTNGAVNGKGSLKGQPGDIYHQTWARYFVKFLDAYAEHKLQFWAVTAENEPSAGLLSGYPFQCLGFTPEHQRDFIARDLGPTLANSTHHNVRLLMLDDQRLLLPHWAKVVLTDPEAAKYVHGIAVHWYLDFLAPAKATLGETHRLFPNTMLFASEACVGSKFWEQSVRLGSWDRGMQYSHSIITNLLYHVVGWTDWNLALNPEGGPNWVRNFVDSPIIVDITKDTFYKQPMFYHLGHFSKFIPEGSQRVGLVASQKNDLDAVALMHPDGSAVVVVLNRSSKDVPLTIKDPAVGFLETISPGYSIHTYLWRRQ
Cytochrome P450 2D6 (Homo sapiens), sequence (P10635 whole entry, looked up): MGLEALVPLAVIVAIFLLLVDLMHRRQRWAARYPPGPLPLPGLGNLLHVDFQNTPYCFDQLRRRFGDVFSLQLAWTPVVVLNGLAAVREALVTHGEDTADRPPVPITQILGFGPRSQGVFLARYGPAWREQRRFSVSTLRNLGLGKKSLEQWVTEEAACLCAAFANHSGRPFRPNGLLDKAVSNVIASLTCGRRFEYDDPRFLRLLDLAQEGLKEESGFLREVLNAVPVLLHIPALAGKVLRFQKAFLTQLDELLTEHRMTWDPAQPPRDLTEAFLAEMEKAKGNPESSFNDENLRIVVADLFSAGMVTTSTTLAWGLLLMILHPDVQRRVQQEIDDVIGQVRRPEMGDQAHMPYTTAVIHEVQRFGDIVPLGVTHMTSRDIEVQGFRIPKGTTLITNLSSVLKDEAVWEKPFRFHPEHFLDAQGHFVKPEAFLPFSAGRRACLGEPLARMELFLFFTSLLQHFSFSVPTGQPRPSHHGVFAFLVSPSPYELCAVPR
Glucocorticoid receptor (Homo sapiens), sequence (P04150 whole entry, looked up, the tested form may be a part): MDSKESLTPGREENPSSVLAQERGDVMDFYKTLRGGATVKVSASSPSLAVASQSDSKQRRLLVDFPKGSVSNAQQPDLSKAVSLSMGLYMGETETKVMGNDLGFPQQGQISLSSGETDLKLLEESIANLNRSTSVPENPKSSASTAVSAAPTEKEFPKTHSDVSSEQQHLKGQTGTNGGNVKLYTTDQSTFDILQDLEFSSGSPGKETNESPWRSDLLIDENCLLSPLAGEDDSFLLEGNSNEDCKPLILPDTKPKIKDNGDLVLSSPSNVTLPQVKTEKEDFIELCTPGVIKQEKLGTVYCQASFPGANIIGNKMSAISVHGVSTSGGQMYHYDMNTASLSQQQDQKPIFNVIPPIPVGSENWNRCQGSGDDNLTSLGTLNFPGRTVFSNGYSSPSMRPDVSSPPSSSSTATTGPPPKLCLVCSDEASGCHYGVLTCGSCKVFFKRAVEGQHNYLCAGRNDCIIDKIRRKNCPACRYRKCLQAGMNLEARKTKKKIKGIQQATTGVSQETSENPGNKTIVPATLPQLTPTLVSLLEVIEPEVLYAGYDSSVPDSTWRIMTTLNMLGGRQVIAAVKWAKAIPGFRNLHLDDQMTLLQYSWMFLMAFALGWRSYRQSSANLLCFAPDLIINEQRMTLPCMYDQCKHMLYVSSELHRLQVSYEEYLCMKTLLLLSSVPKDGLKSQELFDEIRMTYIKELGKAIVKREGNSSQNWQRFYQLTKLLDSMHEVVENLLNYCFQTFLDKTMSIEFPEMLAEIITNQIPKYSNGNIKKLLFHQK
Cytochrome P450 2C19 (Homo sapiens), sequence (P33261 whole entry, looked up): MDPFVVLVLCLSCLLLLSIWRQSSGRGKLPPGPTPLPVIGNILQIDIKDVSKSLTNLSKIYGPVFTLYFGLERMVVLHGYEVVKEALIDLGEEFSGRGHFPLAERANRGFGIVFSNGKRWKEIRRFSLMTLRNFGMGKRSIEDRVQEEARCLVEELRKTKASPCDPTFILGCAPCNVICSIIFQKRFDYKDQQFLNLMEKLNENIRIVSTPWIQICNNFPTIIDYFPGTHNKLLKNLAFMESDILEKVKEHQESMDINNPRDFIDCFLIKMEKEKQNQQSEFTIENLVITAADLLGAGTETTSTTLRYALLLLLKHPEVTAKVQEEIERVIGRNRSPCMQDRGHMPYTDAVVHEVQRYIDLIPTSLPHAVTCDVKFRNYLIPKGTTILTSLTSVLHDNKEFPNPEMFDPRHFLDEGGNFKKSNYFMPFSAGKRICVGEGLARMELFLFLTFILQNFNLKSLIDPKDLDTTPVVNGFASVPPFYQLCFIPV
Cytochrome P450 3A4 (Homo sapiens), sequence (P08684 whole entry, looked up): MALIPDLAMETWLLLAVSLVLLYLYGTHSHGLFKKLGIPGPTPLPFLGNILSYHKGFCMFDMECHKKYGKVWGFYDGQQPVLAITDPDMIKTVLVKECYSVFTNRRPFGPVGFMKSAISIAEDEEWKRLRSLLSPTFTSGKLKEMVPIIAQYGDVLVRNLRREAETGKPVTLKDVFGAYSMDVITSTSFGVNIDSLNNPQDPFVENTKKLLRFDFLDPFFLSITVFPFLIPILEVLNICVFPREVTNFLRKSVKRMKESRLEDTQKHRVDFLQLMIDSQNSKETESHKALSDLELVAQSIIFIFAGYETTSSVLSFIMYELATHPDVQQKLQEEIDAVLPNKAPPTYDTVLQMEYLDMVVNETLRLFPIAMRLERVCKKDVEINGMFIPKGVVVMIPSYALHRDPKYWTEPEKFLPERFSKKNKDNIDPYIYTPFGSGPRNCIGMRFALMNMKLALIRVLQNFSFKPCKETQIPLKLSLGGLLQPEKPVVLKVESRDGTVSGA

| Structure (SMILES) | Potency [1] | activity change, negative = inhibition [2] [%] | Potency [3] | activity, negative = inhibition [4] [%] | Potency [5] [µM] | Potency [6] [µM] | Potency [7] | Potency [8] | Potency [9] | Potency [10] | Potency [11] | activity change, negative = inhibition [3] | activation [12] [%] |
| --- | --- | --- | --- | --- | --- | --- | --- | --- | --- | --- | --- | --- | --- |
| CN(Cc1cccc2ccccc12)Cc1cccc2ccccc12 | > 11.4 µM | 6.28 | 3.16 µM (active) | -2.17 | > 46 | > 9.22 | inactive | inactive | 0.398 µM (active) | 1.58 µM (active) | – | – | – |
| O=C(c1cc(Br)ccc1O)c1cc(Br)ccc1O | > 11.4 µM | -21.4 | 1 µM (active) | -28 | > 46 | > 9.22 | inactive | inactive | – | 0.199 µM (active) | – | – | – |
| N=c1sc2ccccc2n1CCS (tested in a mixture with another compound) | 4.5 µM (active) | 6.12 | 1 µM (active) | -20 | > 46 | > 9.22 | inactive | inactive | 0.316 µM (active) | 1.58 µM (active) | inactive | – | – |
| C[C@H](CN(C)C)C(O)(c1ccccc1)c1ccccc1 | > 11.4 µM | -8.88 | inactive | 8.39 | > 46 | > 9.22 | inactive | inactive | – | inactive | – | – | – |
| c1ccc(C[n+]2cccc(-c3cc4ccccc4[nH]3)c2)cc1 | > 11.4 µM | 2.74 | 1.26 µM (active) | -0.473 | > 46 | > 9.22 | inactive | inactive | 1.26 µM (active) | – | – | – | – |
| Cc1cc2ccccc2c[n+]1CC(O)C[n+]1cc2ccccc2cc1C | > 11.4 µM | -5.85 | inactive | 4.97 | > 46 | > 9.22 | inactive | inactive | 0.0251 µM (active) | – | – | – | – |
| COc1ccccc1-c1ccc2ncnc(NCc3cccnc3)c2c1 | > 11.4 µM | -18.5 | 0.794 µM (active) | -19.8 | > 46 | > 46 | inactive | inactive | 7.94 µM (active) | 0.0079 µM (active) | inactive | – | – |
| C[C@H](NC(=O)c1ccc(Cl)c(Cl)c1)c1ccc(-c2ccccc2)cc1 | > 11.4 µM | -14.7 | 0.631 µM (active) | -12.5 | > 46 | > 9.22 | inactive | inactive | – | 1.26 µM (active) | – | – | – |
| Clc1ccc(Cl)c(SCCCN2CCNCC2)c1 | > 11.4 µM | 3.23 | 0.501 µM (active) | -0.882 | > 46 | > 9.22 | inactive | inactive | 2.51 µM (active) | – | – | – | – |
| Oc1c([C@H](Nc2ccccn2)c2ccccc2)ccc2cccnc12 | > 11.4 µM | -3.08 | – | 15.1 | > 46 | > 9.22 | inactive | inactive | 0.316 µM (active) | – | – | -21.9% [at 2.29 µM] | – |
| Cn1c(=O)c2c(nc(N/N=C\c3ccccc3C(=O)O)n2C)n(C)c1=O | > 11.4 µM | -10.8 | inactive | 3.2 | > 46 | > 9.22 | inactive | inactive | – | inactive | – | – | – |
| CCN(Cc1cc(Cl)cc(C)c1O)Cc1c(O)ccc2ccccc12 | > 11.4 µM | -8.15 | 1 µM (active) | 1.25 | > 46 | > 9.22 | inactive | inactive | 1.26 µM (active) | 1.26 µM (active) | – | – | – |
| O=[N+]([O-])c1ccc(CSCc2ccc(Cl)cc2)cc1 | > 11.4 µM | -19.3 | 3.98 µM (active) | 11.6 | > 46 | > 9.22 | inactive | inactive | – | 0.398 µM (active) | – | – | – |
| CC1(C)N=C(N)N=C(N)N1c1cccc(OCc2cccc([N+](=O)[O-])c2)c1 | > 11.4 µM | -5.25 | 5.01 µM (active) | -5.32 | > 46 | > 9.22 | inactive | inactive | – | inactive | – | – | 5.31 |
